Laboratory results taken from publication PMC4336329 (PLoS ONE, 2015).
Screen size: about 310,000 compounds; about 14,000 (4.5%) showed an effect of 50% or more. The effect is printed as a negative number. Only a selection was taken, and strong results are over-represented in it overall.

What follows are molecules tested against human ether-à-go-go-related gene (hERG) potassium channel (human, UniProt Q12809) (assay: primary screen, population patch clamp on CHO cells stably expressing hERG; higher = less effect of the substance).
human ether-à-go-go-related gene (hERG) potassium channel, sequence (Q12809 whole entry, looked up): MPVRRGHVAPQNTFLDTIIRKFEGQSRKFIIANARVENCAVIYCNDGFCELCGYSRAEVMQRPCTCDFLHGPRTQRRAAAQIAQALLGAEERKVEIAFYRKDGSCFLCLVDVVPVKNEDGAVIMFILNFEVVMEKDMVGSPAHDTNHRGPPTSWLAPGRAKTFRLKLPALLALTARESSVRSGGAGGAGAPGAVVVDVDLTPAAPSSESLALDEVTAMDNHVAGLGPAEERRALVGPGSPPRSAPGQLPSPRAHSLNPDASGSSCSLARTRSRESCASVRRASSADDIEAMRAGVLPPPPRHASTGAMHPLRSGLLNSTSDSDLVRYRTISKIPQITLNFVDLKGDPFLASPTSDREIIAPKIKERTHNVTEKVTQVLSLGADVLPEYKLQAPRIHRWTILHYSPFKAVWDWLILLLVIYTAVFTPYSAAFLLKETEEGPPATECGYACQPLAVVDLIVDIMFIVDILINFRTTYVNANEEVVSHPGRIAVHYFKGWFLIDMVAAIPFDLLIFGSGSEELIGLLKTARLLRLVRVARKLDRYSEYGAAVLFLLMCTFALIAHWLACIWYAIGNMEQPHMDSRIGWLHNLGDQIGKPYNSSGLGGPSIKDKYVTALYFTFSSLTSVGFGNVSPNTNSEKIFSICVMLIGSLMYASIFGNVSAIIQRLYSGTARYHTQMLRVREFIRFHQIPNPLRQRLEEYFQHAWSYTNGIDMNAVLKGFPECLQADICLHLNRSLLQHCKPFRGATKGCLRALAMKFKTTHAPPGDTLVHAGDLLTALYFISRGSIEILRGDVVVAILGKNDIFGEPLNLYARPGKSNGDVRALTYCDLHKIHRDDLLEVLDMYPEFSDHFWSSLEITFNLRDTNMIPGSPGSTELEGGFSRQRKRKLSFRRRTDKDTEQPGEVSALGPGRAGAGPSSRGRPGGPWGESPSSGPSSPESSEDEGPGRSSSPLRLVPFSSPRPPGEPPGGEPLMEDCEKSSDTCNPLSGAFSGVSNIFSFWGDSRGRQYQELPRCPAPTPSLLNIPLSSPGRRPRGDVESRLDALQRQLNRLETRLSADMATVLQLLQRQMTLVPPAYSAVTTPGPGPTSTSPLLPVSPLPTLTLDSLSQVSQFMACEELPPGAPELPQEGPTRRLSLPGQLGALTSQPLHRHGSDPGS
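Further: peak tail current of the secondary pulse compared with the same well before compound.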

In order of rising “hERG current change (%, negative = inhibition) at 10uM” value:
1. CCOC(=O)c1cc2[nH]c3ccccc3c2[n+](-c2ccc([N+](=O)[O-])cc2)c1C.[Cl-]  -77.8%
2. O=C(CN1C(=O)CSc2ccc(S(=O)(=O)N3CCOCC3)cc21)NCCCN1CCc2ccccc2C1  -66.3%
3. CC1CCN(S(=O)(=O)c2ccc3c(c2)N(CC(=O)NCCCN2CC(C)CC(C)C2)C(=O)CS3)CC1 (stereo not drawn)  -66.2%
4. N#Cc1cc2[nH]c3ccccc3c2[n+](-c2ccc([N+](=O)[O-])cc2)c1N.[Cl-]  -65.1%
5. CCOC(=O)c1cc2[nH]c3ccccc3c2[n+](-c2ccc([N+](=O)[O-])cc2)c1N.O=C([O-])C(F)(F)F  -58.4%
6. CC1CCN(CCCNC(=O)CN2C(=O)CSc3ccc(S(=O)(=O)N4CCC(C)CC4)cc32)CC1  -54.5%
7. CC1CCN(S(=O)(=O)c2ccc3c(c2)N(CC(=O)NCc2cccnc2)C(=O)CS3)CC1  -53.3%
8. CC1CCN(S(=O)(=O)c2ccc3c(c2)N(CC(=O)NCCN2C(C)CCCC2C)C(=O)CS3)CC1 (stereo not drawn)  -52.7%
9. CC1CCN(S(=O)(=O)c2ccc3c(c2)NC(=O)CS3)CC1  -52.2%
10. c1ccc(-n2c(Cc3cccnc3)nc3cnccc32)cc1  -50.5%
11. CC1CC(C)CN(CCCNC(=O)CN2C(=O)CSc3ccc(S(=O)(=O)N4CCCCC4)cc32)C1 (stereo not drawn)  -50.2%
12. Cc1ccc(CNC(=O)CN2C(=O)CSc3ccc(S(=O)(=O)N4CCC(C)CC4)cc32)cc1  -27.4%
13. Cn1c(Cc2cccc3ccccc23)nnc1SCC(=O)N1CCN(c2cccc(Cl)c2)CC1  -25.7%
14. CC1CCN(S(=O)(=O)c2ccc3c(c2)N(CC(=O)NCCCN2CCCC(C)C2)C(=O)CS3)CC1 (stereo not drawn)  -20.6%
15. CCCCCCCNC(=O)CN1C(=O)CSc2ccc(S(=O)(=O)N3CCOCC3)cc21  -17.7%
16. COc1ccc(N(CC(=O)NCCSc2ccccn2)S(=O)(=O)c2ccc(C)cc2)cc1OC  -17.7%
17. CC1CCCCN1CCNC(=O)CN1C(=O)CSc2ccc(S(=O)(=O)N3CCCCC3)cc21 (stereo not drawn)  -17.6%
18. Oc1ccc(CN2CCN(Cc3ccccc3)CC2)c2cccnc12  -13.9%
19. CC1CCN(S(=O)(=O)c2ccc3c(c2)N(CC(=O)NCCCN2CCCCC2)C(=O)CS3)CC1  -10.6%
20. CCC1CCCCN1CCCNC(=O)CN1C(=O)CSc2ccc(S(=O)(=O)N3CCC(C)CC3)cc21 (stereo not drawn)  -9.76%
21. COc1ccc(S(=O)(=O)N(CC(=O)N2CCN(C)CC2)C2CCCCC2)cc1OC  -7.66%
22. Cc1cc(C)n2nc(SCc3ccc(F)cc3Cl)nc2n1  -4.5%
23. CCCCCc1c(C)nc(NCc2ccccc2)[nH]c1=O  -4.44%
24. Cc1ccc(C2=Nc3ccccc3N=C(c3ccc([N+](=O)[O-])cc3)C2)c(O)c1  -3.53%
25. CCN(CC)S(=O)(=O)c1ccc(OC(C)C)nc1  -1.16%
26. CC1CCN(S(=O)(=O)c2ccc3c(c2)N(CC(=O)NCCCN2CCCCC2C)C(=O)CS3)CC1 (stereo not drawn)  0.668%
27. CCCc1c(C(=O)NNc2cc(C(F)(F)F)ccc2Cl)cnn1-c1ccccc1  0.78%
28. c1ccc(Cn2nnc3cnccc32)cc1  2.3%
29. N/C(=N\OC(=O)c1ccc(Cl)c(Cl)c1)c1ccccn1  3.76%
30. Cc1[nH]c2ccccc2c1/C=N/Nc1ccc([N+](=O)[O-])cc1  3.95%
31. Cn1c(N=Nc2ccccc2)nc2ccccc21  4.08%
32. COc1ccc([C@@H]2CC(=O)c3c(O)cc(O)cc3O2)cc1O  5.19%
33. S=c1[nH]c2ccccc2n2c(=S)[nH]nc12  5.26%
34. COc1ccc(NC(=O)N(CCCN2CCOCC2)Cc2cccnc2)c(OC)c1  5.99%
35. CC1CCN(CCCNC(=O)CN2C(=O)CSc3ccc(S(=O)(=O)N4CCOCC4)cc32)CC1  6.31%
36. O=C(CN1C(=O)CSc2ccc(S(=O)(=O)N3CCOCC3)cc21)NCc1cccnc1  6.4%
37. O=C(NC1CC2CCCC(C1)N2C(=O)Nc1ccccc1)C1CC1 (stereo not drawn)  6.44%
38. CCOC(=O)c1csc(N)c1-c1ccc([N+](=O)[O-])cc1  6.52%
39. Cc1ccc(C)c(NC(=O)C2C3CCCC2C3c2ccccc2)c1 (stereo not drawn)  6.75%
40. COc1ccc(OC)c(N2Cc3ccccc3C2)c1  12%
41. c1ccc(-n2nnc3cnccc32)cc1  12%
42. CCOC(=O)c1ccccc1NC(=O)c1cccc([N+](=O)[O-])c1  12.5%
43. CCOC(=O)c1ccc(-c2ccc3[nH]c4ccccc4c(=O)c3c2)cc1F  13%
44. CN1CCN(S(=O)(=O)c2ccc3c(c2)NC(=O)CS3)CC1  13.3%
45. COc1ccc([C@H]2CC(=O)C=C(c3cc4ccccc4c4ccccc34)C2)cc1  13.6%
46. COC(=O)C(C(=O)OC)=C(/C=C/C=C/N(C)C)N(C)C  13.9%
47. CC1CC(C)CN(CCCNC(=O)CN2C(=O)CSc3ccc(S(=O)(=O)N4CCOCC4)cc32)C1 (stereo not drawn)  15.8%
48. COCCCNC(=O)CN(c1cc(Cl)ccc1OC)S(C)(=O)=O  17.4%
49. CCOc1ccccc1NC(=O)CCNS(=O)(=O)c1ccccc1  17.6%
50. O=C(CN1C(=O)CSc2ccc(S(=O)(=O)N3CCOCC3)cc21)NCCCN1CCCCC1  18%
51. CCOC(=O)c1cc(=O)[nH]c2ccccc12  19%
52. CC1CCCN(CCCNC(=O)CN2C(=O)CSc3ccc(S(=O)(=O)N4CCOCC4)cc32)C1 (stereo not drawn)  19.5%
53. CCN1CCN(S(=O)(=O)c2ccc3c(c2)NC(=O)CS3)CC1  19.9%
54. Nc1[nH]c2cc([N+](=O)[O-])ccc2c1-c1ccccn1  20.1%
